The list is not random: actives were taken first. Their share in the collection is about 3.3%.
GBA mod = human lysosomal glucosylceramidase modulation; Potency, µM; purified enzyme, resorufin glucoside fluorescence (screen aimed at inhibitors), 20 min; 48,000 compounds, 1.1% hits; AID 360; in the data active = potency below about 15 µM; inconclusive = mostly about 16 µM to 33 µM;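 also: the screen sought inhibitors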
Target sequence (P04062 whole entry, looked up): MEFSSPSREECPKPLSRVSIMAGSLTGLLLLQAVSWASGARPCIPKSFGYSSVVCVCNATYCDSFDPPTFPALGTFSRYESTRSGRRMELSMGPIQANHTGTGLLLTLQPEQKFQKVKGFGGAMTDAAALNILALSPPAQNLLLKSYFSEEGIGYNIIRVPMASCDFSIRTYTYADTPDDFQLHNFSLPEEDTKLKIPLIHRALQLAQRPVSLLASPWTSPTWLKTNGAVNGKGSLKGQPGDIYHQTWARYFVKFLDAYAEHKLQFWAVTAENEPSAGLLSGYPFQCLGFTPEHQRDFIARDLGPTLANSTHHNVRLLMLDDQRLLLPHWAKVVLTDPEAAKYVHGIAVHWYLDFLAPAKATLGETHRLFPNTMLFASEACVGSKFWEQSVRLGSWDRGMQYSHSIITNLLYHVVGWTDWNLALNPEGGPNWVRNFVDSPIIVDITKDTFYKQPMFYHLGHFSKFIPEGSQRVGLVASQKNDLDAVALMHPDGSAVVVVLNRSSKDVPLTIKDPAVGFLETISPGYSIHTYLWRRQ
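Compounds titrated against 0.2 nM normal enzyme, 30 uM resorufin beta-D-glucopyranoside substrate, citrate/phosphate buffer with taurocholate and tween-20, pH 5.9. Reaction ran 20 min at room temperature; fluorescence (Ex 548/Em 600) gave AC50.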
PK Bst = modulators of Bacillus stearothermophilus pyruvate kinase; purified pyruvate kinase, luminescence ATP production; ribose 5-phosphate activator present at AC10; Potency, µM; 51,000 compounds, 1.2% hits; in the data active = potency below about 11 µM; inconclusive = mostly about 12 µM to 25 µM;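 the screen sought inhibitors and activators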
Ub-GFP proteasome = proteasome inhibitors stabilizing ubiquitin-GFP reporter; AID 526; 67,000 tested, under 10 active; Potency, µM (titrated, usually from 45.9 µM), most hits filed as activators; Ubiquitin-GFP reporter cells, proteasome inhibition, GFP fluorescence; response scale: untreated = 0%, 10 µM MG-132 = 100%; active = well fitted activation curve with a large enough effect, not every such curve was filed as active; inconclusive = small, poorly fitted or top-dose-only effect, or another doubt; inactive = no such curve, though single readings can be large or run the other way
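Proteasome block read as GFP accumulation: ubiquitin(G76V)-GFP U2OS cells exposed to compound (2.9 nM–46 uM) for 4 hr at 37 C. Normalization used untreated cells as 0% and 10 uM MG-132 as 100%; concentration-response curves fitted.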
Epigenetic mod = epigenetic modulators derepressing GFP locus in mouse cells; AID 597; Potency, µM (doses to about 46.1 µM); 68,000 compounds, 0.09% hits; mouse C127i GFP locus derepression, cytometry, 30 h
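Derepression screen: silenced CMV-GFP reporter in murine C127i cells, 30 h compound incubation at 37 C, washed cells imaged by laser-scanning cytometer to enumerate GFP-expressing objects of 20 to 120 um.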
Luciferase inh = blocks Photinus pyralis firefly luciferase activity; 72,000 compounds, 2.2% hits; purified firefly luciferase, luminescence, 8 min; Potency, µM (doses to about 57.1 µM), hits mostly inhibitors; P08659; also: nearly all actives have a fitted effect of over 40% in size
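qHTS concentration-response profiling: light output of P. pyralis luciferase with luciferin and 10 uM ATP, imidazole buffer pH 7.2. Read by luminescence after 8-min room-temperature incubation.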
HBB splicing = modulators of hemoglobin beta chain splicing; AID 925; HBB splicing reporter cell assay, activation; EGFP reporter with mutant IVS2-654 intron; response scale: normalised to 500 nM splice-correcting PNA; Potency, µM (titrated, usually from 46.1 µM), usual class: activators; 65,000 compounds, 0.06% hits
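HeLa cells stably expressing EGFP interrupted by mutant beta-globin intron 2 (IVS2-654), 500/well in 2% FCS. Treated with compound for 2 days at 37C. Splicing correction scored as total well GFP intensity (488 nm excitation, 500-520 nm emission); 500 nM antisense PNA served as control.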
A number is an active result; . = inactive; ? = inconclusive; / = not tested or not shown; ! = repeats disagree; [ ] = dose if it differs, or a comment. Unless noted, calls follow the shape of the dose curve; as a rule, active = well fitted curve in the direction sought with a large enough effect; inconclusive = small, poorly fitted or top-dose-only effect, or another doubt; inactive = no such curve, though single readings can be large; an effect the other way counts as inactive or inconclusive.

SMILES	GBA mod	PK Bst	Ub-GFP proteasome	Epigenetic mod	Luciferase inh	HBB splicing
Cn1c(N)nc2c(nc(OCc3ccccc3)n2[C@@H]2O[C@H](CO)[C@@H](O)[C@@H]2O)c1=O	/	/	.[9.17 µM]	.[9.22 µM]	.[11.4 µM]	.[9.22 µM]
Nc1nc(Nc2ccccc2)nc2c1ncn2[C@@H]1O[C@@H](CO)[C@H](O)[C@@H]1O	/	/	.	.	.	.
Clc1ccc(-c2nn3cnnc3s2)c(Cl)c1	.	10.3	/	.	.	.[0.369 µM]
COc1cc(C(=O)Nc2ccc3c(c2)OCCO3)ccc1OC(C)C	.	.	.	.	12.6µM	.
Cc1sc(NC(=O)c2cccs2)c(C(N)=O)c1C	/	/	.	.	13µM	.[9.22 µM]
O=C(Nc1nc(-c2ccc3c(c2)OCO3)cs1)C1CC1	/	/	.	/	12.6µM	.
O=C(Nc1cnc2ccccc2c1)N1CCOCC1	.	.	.	.	.	/
C=CCn1c(-c2ccc(OC)cc2)nc2ccccc21	/	/	.	.	25.1µM	.
C[N+](C)(C)CCO	/	/	.	.	.	.
Cc1cc(C)nc(SC2=CS(=O)(=O)c3ccccc32)n1	.	.	.	.	.	.
CC(C)C[C@@H](CC(=O)N[C@@H](CCCN)CC(=O)N[C@@H]1CCCC[C@H]1C(=O)N[C@H](CC(=O)N[C@@H](CCC(=O)O)CC(=O)O)CC(C)C)NC(=O)[C@@H]1CNCC[C@H]1N	/	/	/	/	/	.
c1csc(-c2nc3ccccc3[nH]2)c1	.	/	.	.	?	.
CC(C)(C)c1ccc(-c2nc(C#N)c(NCc3ccncc3)o2)cc1	.	/	/	.	20µM	.[0.369 µM]
CC1(C)CNC(=O)c2sc(N3CCCCC3)nc2C1	.	.	.	.	2µM	.
CCc1ccc2oc(-c3cc(N)ccc3O)nc2c1	.	1.2	.	.	1µM	.
Cn1cccc1-c1nc2ccc(NC(=O)c3ccccc3)cc2[nH]1	/	/	.	.	.	.
COc1ccc(C)c2sc(N3CCCC3)nc12	.	/	.	.	.	.
Cc1cc2nc(-c3cccc(NC(=O)c4ccc(Br)o4)c3C)oc2cc1C	/	/	.[9.17 µM]	.	7.9µM	.[0.0738 µM]
O=C(NCCN1CCOCC1)NC1(C(F)(F)F)Oc2ccccc2O1	.	.	.	.	.	.
Cc1noc(C)c1-c1ccc2ncnc(N(C)C)c2c1	/	/	.	.[9.22 µM]	.[2.29 µM]	.
COCCn1c(=O)c(-c2cccc(C#N)c2)nc2cnc(N3CCN(C)CC3)nc21	/	/	.	.[9.22 µM]	.[11.4 µM]	.
Nc1nc(-c2nc3ccccc3[nH]2)cs1	.	?	.	.	12.6µM	.
Brc1ccc(-c2cnc(-c3cccs3)o2)cc1	.	1.31	.	.	?	/
CN(Cc1ccccc1)c1ncnc2c1cnn2-c1ccccc1	.	?	.	.	12.6µM	.
Cn1cccc1C(=O)N1CCC2(CCCN(c3ccncc3)C2)CC1	/	/	.	.[9.22 µM]	.[11.4 µM]	.
SMILES	GBA mod	PK Bst	Ub-GFP proteasome	Epigenetic mod	Luciferase inh	HBB splicing
O=C(Nc1cccnc1)c1cc(-c2ccc3c(c2)OCO3)on1	.	/	.	.	0.794µM	.
COc1ccc(NC(=O)C(C)NS(=O)(=O)c2ccc(NC(C)=O)cc2)cc1Cl (stereo not given)	.	.	.	.	.	.
COc1cccc([C@@H]2Oc3ccc(OC)cc3/C(=N/OC[C@@H](C)[C@H](OCc3ccccc3)C(C)C)[C@@H]2O)c1	/	/	/	/	.[11.4 µM]	.[9.22 µM]
O=C(Nc1ccc(N2CCOCC2)cc1)c1cnsn1	.	7.07	.	.	3.98µM	.
COc1cc(OC)c(OC)cc1CN(C)CCc1ccccn1	15.1	.	.	.	.	.
O=C(CN1C(=O)CCC1=O)Nc1nc(-c2ccccn2)cs1	/	/	.	/	.	.
O=C(Nc1ccc(Nc2ccccc2)cc1)c1ccco1	3	.	.	.	13µM	.
O=S1(=O)C=C(Sc2nc3ccccc3s2)c2ccccc21	11	.	.	.	13µM	.
CCc1cc2c(c(CC)n1)CCC(=O)N2Cc1ccc(-c2ccccc2-c2nn[nH]n2)cc1	/	/	.	.	15.8µM	/
COCCn1c(=O)c(-c2cccs2)nc2cnc(Oc3ccc(OC)cc3)nc21	/	/	.	.[9.22 µM]	.[11.4 µM]	.
COc1ccc(C(=O)/C=C/Nc2cc(C)on2)c(OC)c1	.	3.8	.	.	3.16µM	.
